The source of these data is PubChem BioAssay (NCATS).

Each structure is given as a SMILES string. Results filed as inconclusive are left out. A number with no mark means an inactive call. Activity calls are given as the source filed them. The call rests on the fitted dose curve; in most records, active means well fitted curve in the direction sought with a large enough effect; inconclusive means small, poorly fitted or top-dose-only effect, or another doubt; inactive means no such curve, though single readings can be large; an effect the other way counts as inactive or inconclusive. Bridge positions count the residues as written; N and C are the ends. Square brackets hold non-standard residues; d marks the D form. Side chains are listed from the residue outwards. Peptide text beside a SMILES is read from it. * marks the point of attachment. Phg(4-OMe) = COc1ccc([C@H](N)C(=O)O)cc1; d(aIle) = CC[C@H](C)[C@@H](N)C(=O)O; d(aThr) = C[C@@H](O)[C@@H](N)C(=O)O; NMeF = CN[C@@H](Cc1ccccc1)C(=O)O; Isobutyryl = CC(C)C(=O)*

The first experiment can be described thus: HEK-293 Cancer Cell Toxicity qHTS against the NCATS CANVASS Library (AID 1347355). Further: nearly all actives have a fitted effect of over 65% in size. Further: potency means the concentration at half of the fitted maximal effect. On activity change, negative = cytotoxicity: on the % scale 0 is the no-effect control and ±100 the full control effect. Particulars: HEK-293 viability, CellTiter-Glo luminescence, 72 h; series mostly up to 46.1 µM; activity change, negative = cytotoxicity: at the top concentration. The procedure, abridged:
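Cells were seeded at 1000 per well and allowed to settle 4 hours at 37 degrees C before pin transfer of compounds as an 11-point series. Viability was read by CellTiter-Glo luminescence after 72 hours' exposure.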
A general note: qHTS replaces the single test concentration by a dilution series.
In the case of `COc1cc(/C=C/C(=O)OC[C@@H](Cc2ccc(O)c(OC)c2)[C@@H](COC(=O)/C=C/c2ccc(O)c(OC)c2)Cc2ccc(O)c(OC)c2)ccc1O`, the Potency was 11.8 µM (active). Same read-out and setting: the figure for `C=C[C@@]1(C)CC[C@@H]([C@H](C)C(=O)/C=C/C(C)(C)O)O1` is 26.4 µM (active); for `O=C1CC2OCC=C3CN4C5CC3C2[C@@H]2N1c1ccccc1[C@]52C[C@@H]4C1=C[C@H]2C3CC4N(CC[C@@]45c4ccccc4N(C1=O)[C@@H]25)C/C3=C/CO` (some centres undefined) it is 16.6 µM (active). `C=C1CC[C@@H](O[C@H]2C[C@@](O)([C@H](C)NC(=O)c3[nH]c(C)c(Cl)c3Cl)[C@H](O)[C@@H](C)O2)[C@@H]2C=C[C@H](C)C(/C(O)=C3/C(=O)[C@H](C(C)C)N([C@@H]4O[C@H](C)[C@H](OC(N)=O)[C@H](OC(C)=O)[C@@H]4OC)C3=O)[C@@H]12` (some centres undefined): the “activity change, negative = cytotoxicity” value was -11%.

In the case of `CC[C@H](C)[C@H]1NC(=O)[C@@H](NC(=O)C(C)C)[C@@H](C)OC(=O)[C@H](COC(=O)CNC(C)=O)NC(=O)[C@@H]([C@@H](C)O)NC(=O)[C@H](Cc2ccccc2)N(C)C(=O)[C@H](c2ccc(OC)cc2)NC1=O` (Isobutyryl-T[d(aIle)][Phg(4-OMe)][NMeF][d(aThr)]S([Gly-Ac]); ester 1-C), the result was inactive.

In the case of `COc1ccc2[nH]c3c(c2c1)CCN1C[C@H]2C[C@@H](OC(=O)c4cc(OC)c(OC)c(OC)c4)[C@H](OC)[C@@H](OC)[C@H]2C[C@H]31`, the Potency is 20.9 µM (active). As for `C=C[C@](Cl)(CBr)CCC=C(C)C`, the “activity change, negative = cytotoxicity” value was -9.57%. The same measure, in the same setting: the figure for `C[C@]12CCC[C@](C)(C(=O)O)[C@@H]1CC[C@@]1(C)c3cocc3CC[C@H]21` is -22.3%; for `C[n+]1cc2cc(C(N)=O)[nH]c3c(=N)c(Cl)c(N)c1c23` it is -9.36%. As to `COc1cc2c(c(O)c1O)C(=O)c1c(coc1C)C2=O`, the Potency is 9.35 µM (active). On the same count and under the same terms, the figure for `CN1CC[C@]2(c3cccc4c3N[C@H]3N(C)CC[C@@]43[C@]34CCN(C)[C@H]3Nc3ccccc34)c3ccccc3N[C@H]12` is 7.43 µM (active); for `CC(=O)Oc1cc2c(c(OC(C)=O)c1C1CCc3cc(Cl)c(Cl)n31)C(=O)n1c-2cc(Cl)c1Cl` (centres undefined) it is 16.6 µM (active).

As to `C/C=C(/C)c1c(Cl)c(O)c(C)c2c1Oc1c(Cl)c(O)c(Cl)c(C)c1C(=O)O2`, the “activity change, negative = cytotoxicity” value is -14.5%. For the compound `CC(C)C[C@@H]1c2c(O)c(C=O)c(O)c(C=O)c2O[C@]2(C)C=C[C@@H](C(C)C)C[C@H]12`, the “activity change, negative = cytotoxicity” value was -22.3%. The same measure, in the same setting: the figure for `C[C@H]1C=C[C@H]2CCCC[C@@H]2[C@H]1C(=O)[C@H]1CC2=C(C(=O)O)CCN2C1=O` is -5.07%; for `COC12OC1(C13OC1(OC)C(=O)c1cc4cc(C)oc(=O)c4c(O)c1C3O)C(O)c1c(cc3cc(C)oc(=O)c3c1O)C2=O` (centres undefined) it is -3.42%; for `CO[C@H]1[C@@H](OC(=O)/C(C)=C\[C@@H]2O[C@@H]2[C@H]2O[C@H]2C)[C@H](O)[C@H](OCC23C[C@@H]4[C@H](C)CC[C@H]4C4(C=O)CC2C=C(C(C)C)C34C(=O)O)O[C@@H]1C` (some centres undefined) it is 3.53%.

A short description of a further experiment: HPAF-II 24hr Apoptosis Induction qHTS against the NCATS CANVASS Library (AID 1347356). Further: 0% is about no effect. Conditions: HPAF-II caspase-3/7 Caspase-Glo luminescence; series mostly up to 46.1 µM; caspase activation: at the top concentration. In a few lines: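 HPAF-II cells (500/well) in DMEM + 10% FBS were treated with an 11-point compound series for 24 hours at 37 degrees C. Caspase-3/7 activity was then read by Caspase-Glo DEVD luminescence after 15 min.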
For the compound `CC(C)=CCC[C@]12c3cc4c(cc3CC[C@@]1(C)[C@H](C)CC[C@@H]2O)[nH]c1ccccc14`, the “caspase activation” value is -1.94%. The same measure, in the same setting: the same measure for `C/C=C/C1C=CC2CC(C)CC(C)C2C1C(=O)CC(=O)NC(CO)C/C=C/CCCCC` (centres undefined): 4.91%. Same read-out and setting: the figure for `C=C1CC[C@@H](Br)C(C)(C)[C@]12CC=C(C)C(=O)C2` is 3.18%. On the same count and under the same terms, the same measure for `C=CC(CCCCC)C1C(=O)NC(=O)C1C(=O)C1C(/C=C/C)C=CC2CC(C(=O)O)CC(C)C21` (centres undefined): 2.16%. On to `C=C[C@@]1(C)CC[C@@H]([C@H](C)C(=O)/C=C/C(C)(C)O)O1`, for which the “caspase activation” value was -1.13%. Still for that read-out and setting: the same measure for `O=C1CC2OCC=C3CN4C5CC3C2[C@@H]2N1c1ccccc1[C@]52C[C@@H]4C1=C[C@H]2C3CC4N(CC[C@@]45c4ccccc4N(C1=O)[C@@H]25)C/C3=C/CO` (some centres undefined): 8.31%. Same read-out and setting: the same measure for `C=C1CC[C@@H](O[C@H]2C[C@@](O)([C@H](C)NC(=O)c3[nH]c(C)c(Cl)c3Cl)[C@H](O)[C@@H](C)O2)[C@@H]2C=C[C@H](C)C(/C(O)=C3/C(=O)[C@H](C(C)C)N([C@@H]4O[C@H](C)[C@H](OC(N)=O)[C@H](OC(C)=O)[C@@H]4OC)C3=O)[C@@H]12` (some centres undefined): 2.48%; for `CC[C@H](C)[C@H]1NC(=O)[C@@H](NC(=O)C(C)C)[C@@H](C)OC(=O)[C@H](COC(=O)CNC(C)=O)NC(=O)[C@@H]([C@@H](C)O)NC(=O)[C@H](Cc2ccccc2)N(C)C(=O)[C@H](c2ccc(OC)cc2)NC1=O` (Isobutyryl-T[d(aIle)][Phg(4-OMe)][NMeF][d(aThr)]S([Gly-Ac]); ester 1-C): -1.76%; for `C=C(C)CC[C@H](Cc1c(O)cc(O)c2c1O[C@H](c1ccc(O)cc1)CC2=O)C(=C)C`: 3.34%. The same measure, in the same setting: the figure for `COc1c(O)cc2c(c1O)C(=O)c1c(coc1C)C2=O` is -0.974%; for `C[C@]12CC[C@]3(C1)[C@H](CC2=O)C[C@@H](OC(=O)c1ccccc1)[C@H]1[C@](C)(C(=O)O)CCC[C@@]13C` it is 3.35%; for `Cc1occ2c1C(=O)c1c(cc(O)c(O)c1O)C2=O` it is -0.984%. For the compound `COc1ccc2[nH]c3c(c2c1)CCN1C[C@H]2C[C@@H](OC(=O)c4cc(OC)c(OC)c(OC)c4)[C@H](OC)[C@@H](OC)[C@H]2C[C@H]31`, the “caspase activation” value is -1.31%. The same measure, in the same setting: the same measure for `C=C[C@](Cl)(CBr)CCC=C(C)C`: -1.26%; for `CC(=O)O[C@H]1c2ccccc2-c2c3c(cc4c2[C@@H]1N(C(C)=O)CC4)OCO3`: 1.23%; for `C=CC(CCCCC)C1C(=O)NC(=O)C1C(=O)C1C2C(C)CC(C(=O)O)CC2CC1(O)C(=O)/C=C/C` (centres undefined): -3.34%. On the same count and under the same terms, the same measure for `O[C@H]1c2ccccc2-c2c3c(cc4c2[C@@H]1NCC4)OCO3`: 2.14%. Consider `C[C@]12CCC[C@](C)(C(=O)O)[C@@H]1CC[C@@]1(C)c3cocc3CC[C@H]21`, for which the “caspase activation” value is 5.97%. As to `COc1cc(C2OCC3C(c4ccc(O)c(OC)c4)OCC23)ccc1O` (centres undefined), the caspase activation was 1.94% [at 9.19 µM]. On the same count and under the same terms, the figure for `C[n+]1cc2cc(C(N)=O)[nH]c3c(=N)c(Cl)c(N)c1c23` is -4.13%; for `COc1cc2c(c(O)c1O)C(=O)c1c(coc1C)C2=O` it is -7.18%; for `CCC(=O)N[C@@H](C[C@H](C)C(Cl)(Cl)Cl)C(=O)N1C(=O)C=C(OC)[C@@H]1CC(C)C` it is 2.23%. The same measure, in the same setting: the figure for `O=c1cc(-c2ccc(O)c(O)c2)oc2cc(O[C@@H]3O[C@H](CO)[C@@H](O)[C@H](O)[C@H]3O)cc(O)c12` is -0.95%; for `C/C1=C/[C@@H](C)[C@H](O)[C@@H](O)/C=C/CC/C=C/C(=O)O[C@@H]1[C@H](C)C(=O)CCCC1CC(=O)NC(=O)C1` it is -1.74%.

Regarding `CN1CC[C@]2(c3cccc4c3N[C@H]3N(C)CC[C@@]43[C@]34CCN(C)[C@H]3Nc3ccccc34)c3ccccc3N[C@H]12`, the “caspase activation” value was 3.84%. For the compound `CC[C@H]1[C@H](C)[C@H](c2cc(OC)c(OC)cc2OC)[C@@H](C)[C@H](c2cc(OC)c(OC)cc2OC)[C@@]12C=C(OC)C(=O)C=C2OC`, the “caspase activation” value is 7.84%. Still for that read-out and setting: the same measure for `CC(=O)Oc1cc2c(c(OC(C)=O)c1C1CCc3cc(Cl)c(Cl)n31)C(=O)n1c-2cc(Cl)c1Cl` (centres undefined): 3.72%. As to `COc1cc2c(cc1OC)[C@@H](c1ccc3c(c1)OCO3)C(C)C(C)C2=O` (some centres undefined), the “caspase activation” value was -0.77%. The same measure, in the same setting: the figure for `C/C=C(/C)c1c(Cl)c(O)c(C)c2c1Oc1c(Cl)c(O)c(Cl)c(C)c1C(=O)O2` is 1.32%; for `CC(C)C[C@@H]1c2c(O)c(C=O)c(O)c(C=O)c2O[C@]2(C)C=C[C@@H](C(C)C)C[C@H]12` it is 1.62%.

On to `C/C=C(/C)c1cc(O)c(C)c2c1Oc1cc(O)cc(C)c1C(=O)O2`, for which the “caspase activation” value was -0.388%.

In the case of `CC(C)[C@]12CC[C@@]3(C)[C@H](C)CC[C@H](O)[C@@]3(CC1)c1cc3c(cc12)[nH]c1ccccc13`, the “caspase activation” value was -2.36%. The same measure, in the same setting: the figure for `C[C@H]1C=C[C@H]2CCCC[C@@H]2[C@H]1C(=O)[C@H]1CC2=C(C(=O)O)CCN2C1=O` is -0.121%; for `C/C=C(/C)c1c(Cl)c(OC)c(C)c2c1Oc1c(Cl)c(O)c(Cl)c(C)c1C(=O)O2` it is -2.16%.

Turning to `C/C(=C\CC[C@@H](C)[C@H]1CC[C@]2(C)C3=CCC4C(C)(C)[C@@H](O)C[C@@H](O)[C@]4(C)C3[C@H](O)C[C@@]12C)CO` (some centres undefined), the “caspase activation” value was 4.36%. Take `COC12OC1(C13OC1(OC)C(=O)c1cc4cc(C)oc(=O)c4c(O)c1C3O)C(O)c1c(cc3cc(C)oc(=O)c3c1O)C2=O` (centres undefined): the “caspase activation” value was -2.38%. On the same count and under the same terms, the same measure for `CO[C@H]1[C@@H](OC(=O)/C(C)=C\[C@@H]2O[C@@H]2[C@H]2O[C@H]2C)[C@H](O)[C@H](OCC23C[C@@H]4[C@H](C)CC[C@H]4C4(C=O)CC2C=C(C(C)C)C34C(=O)O)O[C@@H]1C` (some centres undefined): 3.07%.
